PubChem BioAssay
Active and inactive are the calls of the source.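 How the source made its calls, unless noted: active means visually confirmed hit in the image check and inhibition above 20%; inconclusive means visually confirmed hit but inhibition not above 20%; inactive means no visual hit in the image check.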

Key:
[1] = inhibitors of TNFa-induced NFkB p65 translocation, primary screen, imaging, HUVEC, MLSMR starter and 10KST1 sets (AID 438;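 active means inhibition above 20% together with a positive visual image hit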;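 further: compound added about 3h40 before a 20 min TNFalpha stimulation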;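 on inhibition: signal is the nuclear over cytoplasmic p65 intensity ratio per well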); conditions: HUVEC TNFa-induced p65 nuclear translocation; cell count: measured here: nuclei count (cytotoxicity indicator), at 2.08 µM; inhibition: at 2 µM, stronger effect = higher value, 0% TNFa-plus-vehicle, 100% no-TNFa wells
[2] = inhibitors of mutant huntingtin aggregation, primary screen, imaging, exon1htt(103Q)mCFP cells, high-content imaging (AID 483;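 active means visual image review flags a hit and inhibition of aggregation exceeds 20%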;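 further: compound exposure lasted 3 days before fixation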;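 on nuclei count: percent of the per-plate median nuclei count of sample wells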); conditions: exon1htt(103Q)mCFP cell line, aggregate imaging, at 2 µM; inhibition of aggregation: stronger effect = higher value; nuclei count: measured here: cell count, toxicity
[3] = inhibitors of E-selectin induction by TNFa, primary screen, imaging, HUVEC, immunofluorescence, MLSMR starter and 10KST1 sets (AID 487); conditions: HUVEC TNFalpha-induced E-selectin immunofluorescence imaging, at 2 µM; inhibition: stronger effect = higher value; nuclei count: measured here: cell number, toxicity;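 on inhibition: signal is fraction of cell area covered by stained E-selectin grains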;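 on nuclei count: 100% = median nuclei count of all wells on the same plate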
[4] = molecular target: Voltage-gated potassium channel subunit beta-2 (Rattus norvegicus) (UniProt P62483); assay: KvBeta enzyme negative modulators, primary screen, biochemical, NADPH fluorescence (AID 622;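 active means fluorescence slope higher than the sample average by over 3 SD, cut at about -0.22 in these data, passing the limit was not always enough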;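 further: slope of raw intensity against log time taken from 70 to 1610 s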); conditions: recombinant KvBeta, 4-cyanobenzaldehyde reduction, at 10 µM, stronger effect = higher value
[5] = molecular target: Voltage-gated potassium channel subunit beta-2 (Rattus norvegicus) (UniProt P62483); assay: KvBeta positive modulators, primary screen, biochemical, NADPH fluorescence (AID 623;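 active means NADPH fluorescence slope more negative than the mean of all samples by about 3 SD, 99.7% confidence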;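 further: fluorescence intensity change per second fitted from 20 to 320 s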); conditions: Recombinant KvBeta, NADPH fluorescence decrease slope, 10 min; at 10 µM; stronger effect = lower value
[6] = molecular target: Alpha-2C adrenergic receptor (Homo sapiens) (UniProt P18825); assay: modulators of alpha2C/GIRK thallium flux, primary screen, cell-based, HEK293 alpha2C/GIRK1/2 (AID 624;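 active means fluorescence slope after compound addition differing from the mean of all screened samples at 99.7% confidence, in either direction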;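 further: slope of fluorescence ratio to pre-addition baseline per second over 15 to 24 s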); conditions: thallium flux BTC fluorescence, at 10 µM, actives lie on both sides
[7] = inhibitors of Sendai virus-induced IRF3 signaling, primary screen, TLR/RLR signaling modifier project, cell-based, Sendai virus stimulus, luciferase, 10K MLSCN set (AID 602276;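 active means inhibition at or above 50% at 10 µM; inactive means inhibition below 50%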;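 further: firefly luciferase from ISG56 promoter only with Renilla not read in this screen; 0% = Sendai virus plus DMSO and 100% = medium plus DMSO without virus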); conditions: HEK293 RL24 IRF3 luciferase reporter, at 10 µM, stronger effect = higher value
[8] = inhibitors of poly I:C-induced TLR3 signaling, primary screen, cell-based, poly I:C stimulus, luciferase, 10K MLSCN set (AID 602277;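 active means inhibition of the reporter signal at or above 50%; inactive means inhibition below 50%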); conditions: HEK293-TLR3 RL24 IRF3 luciferase reporter, at 10 µM, stronger effect = higher value

Alpha-2C adrenergic receptor (Homo sapiens), sequence (P18825 whole entry, looked up): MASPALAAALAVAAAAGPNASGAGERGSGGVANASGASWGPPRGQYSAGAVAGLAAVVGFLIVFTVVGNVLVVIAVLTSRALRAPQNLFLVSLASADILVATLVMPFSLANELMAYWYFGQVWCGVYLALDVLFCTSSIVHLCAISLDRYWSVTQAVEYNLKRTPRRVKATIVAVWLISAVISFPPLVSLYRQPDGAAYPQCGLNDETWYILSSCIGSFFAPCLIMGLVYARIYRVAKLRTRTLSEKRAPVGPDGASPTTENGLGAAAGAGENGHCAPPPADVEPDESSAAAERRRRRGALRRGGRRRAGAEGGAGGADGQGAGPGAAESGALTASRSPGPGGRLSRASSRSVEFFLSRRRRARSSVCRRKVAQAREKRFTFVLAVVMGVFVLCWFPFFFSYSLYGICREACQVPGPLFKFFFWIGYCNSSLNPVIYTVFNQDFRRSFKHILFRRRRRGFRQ
Voltage-gated potassium channel subunit beta-2 (Rattus norvegicus), sequence (P62483 whole entry, looked up): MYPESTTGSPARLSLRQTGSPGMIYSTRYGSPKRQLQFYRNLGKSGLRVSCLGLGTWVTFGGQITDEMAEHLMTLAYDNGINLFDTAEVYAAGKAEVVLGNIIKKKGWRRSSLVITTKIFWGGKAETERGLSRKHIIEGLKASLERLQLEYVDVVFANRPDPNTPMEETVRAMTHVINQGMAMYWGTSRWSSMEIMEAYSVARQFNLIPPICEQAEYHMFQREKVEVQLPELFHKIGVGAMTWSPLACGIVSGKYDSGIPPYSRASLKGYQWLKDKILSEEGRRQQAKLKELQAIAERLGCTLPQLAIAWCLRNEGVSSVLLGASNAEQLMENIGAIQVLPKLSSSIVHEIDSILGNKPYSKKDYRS

SMILES: COC(=O)c1ccc(C2C(C#N)=C(N)Oc3cc(C)n(C)c(=O)c32)cc1 (centres undefined)
- cell count [1]: 551
- inhibition [1]: -11.1% (inactive)
- inhibition of aggregation [2]: 0.4% (inactive)
- nuclei count [2]: 111%
- inhibition [3]: -1.7% (inactive)
- nuclei count [3]: 111%
- fluorescence slope [4]: -0.499 (inactive)
- NADPH fluorescence slope [5]: -4.1e-05 (inactive)
- slope [6]: 0.00425 (inactive)
- inhibition [7]: 9.77% (inactive)
- inhibition [8]: 6% (inactive)

SMILES: COCCn1cc(C(=O)c2ccccc2OCC(=O)Nc2cc(C)on2)cc(C#N)c1=O
- cell count [1]: 455
- inhibition [1]: 5.8% (inactive)
- inhibition of aggregation [2]: -23.9% (inactive)
- nuclei count [2]: 77.9%
- inhibition [3]: -7% (inactive)
- nuclei count [3]: 97.9%
- fluorescence slope [4]: -0.368 (inactive)
- NADPH fluorescence slope [5]: 6.2e-06 (inactive)
- slope [6]: 0.00464 (inactive)
- inhibition [7]: 9.82% (inactive)
- inhibition [8]: 15.9% (inactive)

SMILES: Cc1cccc(OCc2nc(C#N)c(NCCN(C)C)o2)c1
- cell count [1]: 628
- inhibition [1]: -2.9% (inactive)
- inhibition of aggregation [2]: -1.8% (inactive)
- nuclei count [2]: 102%
- inhibition [3]: -27.6% (inactive)
- nuclei count [3]: 105%
- fluorescence slope [4]: -0.514 (inactive)
- NADPH fluorescence slope [5]: -3.5e-05 (inactive)
- slope [6]: 0.00503 (inactive)
- inhibition [7]: 9.05% (inactive)
- inhibition [8]: 28.8% (inactive)

SMILES: CCC(C(=O)Nc1ccccc1C(=O)N1CCCC1)N1C(=O)c2ccccc2C1=O (centres undefined)
- cell count [1]: 623
- inhibition [1]: 16.8% (inactive)
- inhibition of aggregation [2]: -16.8% (inactive)
- nuclei count [2]: 109%
- inhibition [3]: -112% (inactive)
- nuclei count [3]: 112%
- fluorescence slope [4]: -0.356 (inactive)
- NADPH fluorescence slope [5]: 9.2e-06 (inactive)
- slope [6]: 0.0034 (inactive)
- inhibition [7]: 4.49% (inactive)
- inhibition [8]: 15.4% (inactive)

SMILES: Cc1cc(C)n(CC(=O)NC2CCCCC2)n1
- cell count [1]: 406
- inhibition [1]: -0.6% (inactive)
- inhibition of aggregation [2]: -4.9% (inactive)
- nuclei count [2]: 105%
- inhibition [3]: -225% (inactive)
- nuclei count [3]: 114%
- fluorescence slope [4]: -0.468 (inactive)
- NADPH fluorescence slope [5]: -1.5e-06 (inactive)
- slope [6]: 0.00622 (inactive)
- inhibition [7]: 14.7% (inactive)
- inhibition [8]: 18% (inactive)

SMILES: CCC12CN3CC(CC)(CN(C1)C3c1ccc(OC(C)C)cc1)C2=O (centres undefined)
- cell count [1]: 692
- inhibition [1]: 12.1% (inactive)
- inhibition of aggregation [2]: 10.5% (inactive)
- nuclei count [2]: 93.2%
- inhibition [3]: -15.2% (inactive)
- nuclei count [3]: 94.3%
- fluorescence slope [4]: -0.528 (inactive)
- NADPH fluorescence slope [5]: -0.000143 (inactive)
- slope [6]: 0.0058 (inactive)
- inhibition [7]: 8.78% (inactive)
- inhibition [8]: 15.9% (inactive)

SMILES: COc1ccc(-c2nc(CCNC(=O)c3ccco3)cs2)cc1OC
- cell count [1]: 696
- inhibition [1]: -9.6% (inactive)
- inhibition of aggregation [2]: -8.9% (inactive)
- nuclei count [2]: 102%
- inhibition [3]: -4% (inactive)
- nuclei count [3]: 114%
- fluorescence slope [4]: -0.524 (inactive)
- NADPH fluorescence slope [5]: -2.4e-05 (inactive)
- slope [6]: 0.00779 (inactive)
- inhibition [7]: 22.7% (inactive)
- inhibition [8]: -5.2% (inactive)

SMILES: CCCCOc1ccc(-c2ncc(C(=O)OCC)c(N)n2)cc1
- cell count [1]: 377
- inhibition [1]: 1.6% (inactive)
- inhibition of aggregation [2]: 16.9% (inactive)
- nuclei count [2]: 73.4%
- inhibition [3]: -71.6% (inactive)
- nuclei count [3]: 115%
- fluorescence slope [4]: -0.452 (inactive)
- NADPH fluorescence slope [5]: -4.6e-05 (inactive)
- slope [6]: 0.00612 (inactive)
- inhibition [7]: 0.257% (inactive)
- inhibition [8]: -34.4% (inactive)

SMILES: COc1ccc(CCNC(=O)CC2COc3ccccc3O2)cc1OC (centres undefined)
- cell count [1]: 611
- inhibition [1]: -7.2% (inactive)
- inhibition of aggregation [2]: 25% (inactive)
- nuclei count [2]: 115%
- inhibition [3]: -28.9% (inactive)
- nuclei count [3]: 115%
- fluorescence slope [4]: -0.619 (inactive)
- NADPH fluorescence slope [5]: 2.1e-05 (inactive)
- slope [6]: 0.00334 (inactive)
- inhibition [7]: 19.4% (inactive)
- inhibition [8]: 20.3% (inactive)

SMILES: CCc1cccc(NC(=O)Cn2cc3c(n2)CCCC3)c1
- cell count [1]: 759
- inhibition [1]: -2.8% (inactive)
- inhibition of aggregation [2]: 7.5% (inactive)
- nuclei count [2]: 101%
- inhibition [3]: -27.9% (inactive)
- nuclei count [3]: 113%
- fluorescence slope [4]: -0.506 (inactive)
- NADPH fluorescence slope [5]: -2.1e-05 (inactive)
- slope [6]: 0.0103 (active)
- inhibition [7]: 13.7% (inactive)
- inhibition [8]: 26.6% (inactive)

SMILES: CS(=O)(=O)NCc1ccc(C(=O)NCc2ccccc2)cc1
- cell count [1]: 640
- inhibition [1]: 3.3% (inactive)
- inhibition of aggregation [2]: 0% (inactive)
- nuclei count [2]: 104%
- inhibition [3]: -19.7% (inactive)
- nuclei count [3]: 109%
- fluorescence slope [4]: -0.415 (inactive)
- NADPH fluorescence slope [5]: -3.9e-05 (inactive)
- slope [6]: 0.003 (inactive)
- inhibition [7]: -0.454% (inactive)
- inhibition [8]: 5.61% (inactive)

SMILES: Cc1nnc(N(C)C(=O)c2cccnc2)s1
- cell count [1]: 704
- inhibition [1]: -7.5% (inactive)
- inhibition of aggregation [2]: 8.5% (inactive)
- nuclei count [2]: 109%
- inhibition [3]: -47.1% (inactive)
- nuclei count [3]: 109%
- fluorescence slope [4]: -0.547 (inactive)
- NADPH fluorescence slope [5]: 3.7e-05 (inactive)
- slope [6]: 0.0062 (inactive)
- inhibition [7]: -6.83% (inactive)
- inhibition [8]: -1.4% (inactive)

SMILES: COc1ccc(-c2noc(-c3ccccc3C(=O)Nc3cccnc3)n2)cc1
- cell count [1]: 218
- inhibition [1]: 6.7% (inactive)
- inhibition of aggregation [2]: 0.1% (inactive)
- nuclei count [2]: 87.6%
- inhibition [3]: -54.7% (inactive)
- nuclei count [3]: 95.3%
- fluorescence slope [4]: -0.601 (inactive)
- NADPH fluorescence slope [5]: 1.8e-05 (inactive)
- slope [6]: 0.00583 (inactive)
- inhibition [7]: 12.1% (inactive)
- inhibition [8]: 12.9% (inactive)

SMILES: CC1=NC(Nc2nc(C)c3ccccc3n2)=NC(C)(C)C1
- cell count [1]: 391
- inhibition [1]: 1.5% (inactive)
- inhibition of aggregation [2]: -1.8% (inactive)
- nuclei count [2]: 94%
- inhibition [3]: -13% (inactive)
- nuclei count [3]: 111%
- fluorescence slope [4]: -0.462 (inactive)
- NADPH fluorescence slope [5]: 6.6e-05 (inactive)
- slope [6]: 0.00711 (inactive)
- inhibition [7]: 3.86% (inactive)
- inhibition [8]: 1.48% (inactive)
